In all, about 310,000 compounds went through this assay and about 18,000 (5.8%) were called active. Roughly 22% stayed inconclusive and do not appear here. Only a selection was taken, and actives are over-represented in it overall. Values without a mark were called inactive. Calls follow the shape of the dose curve; as a rule, active = well fitted inhibition curve with a large enough effect; inconclusive = small, poorly fitted or top-dose-only effect, or another doubt; inactive = no such curve, though single readings can be large or run the other way.
% is scaled to controls: 0 for no effect and ±100 for the full control effect; potency is read from the fitted curve at half-maximal effect.

This experiment can be described thus: Primary qHTS for delayed death inhibitors of the malarial parasite plastid, 48 hour incubation. Conditions: P. falciparum luciferase growth in erythrocytes; series mostly up to 28.7 µM; activity change, negative = inhibition: at the top concentration. The text has this:
The goal of this screen is to discover new antimalarial compounds that act by inhibiting the development of the apicoplast in the malarial parasite Plasmodium falciparum. The biochemical processes that make this organelle essential for erythrocytic stage parasites are not well understood. However, antibiotics such as azithromycin and tetracycline, which target the apicoplast translational machinery, have a potent antimalarial effect.
We have developed a cell-based assay that measures parasite growth based on the expression of an integrated copy of a firefly luciferase reporter. To detect small molecules that cause this "delayed death" phenotype, erythrocytes infected with the luciferase-expressing parasites were incubated with compounds for either one or two generations, corresponding to 48 and 96 hours, respectively. Compounds that inhibit parasite growth in the second generation, but not the first, should be enriched in antimalarials that target the apicoplast. Growth inhibition is detected by a decrease in luciferase activity.
Assay Provider: David Fidock and Eric Ekland, Columbia University
Keywords: NIH Roadmap, MLPCN, MLI, MLSMR, qHTS, NCGC, qHTS, malaria, luciferase, viability
Four microliters of culture medium (RPMI 1640 with 0.5% w/v Albumax (GIBCO), 24 mM sodium bicarbonate and 10 ug/mL gentamycin) were dispensed by a Multi-drop Combi into white solid 1536-well plates (Grenier) and 23 nL compound was added by a pin tool. Four microliters of infected erythrocytes (2% hematocrit, 0.1% parasitemia final concentration) in culture medium were dispensed and the plates incubated for 48 hours at 37 C in 5% CO2. Two microliters of luciferase detection reagent was added and luminescence was detected by a ViewLux (PerkinElmer) reader.
In general terms: In qHTS, concentration-response curves come from the screen itself.
As to `COc1ccc2cc(C(=O)O)n(CC(=O)c3ccccc3)c2c1`, the “activity change, negative = inhibition” value is 18.2%.
Take `CC1CC(C)CN(C(=O)C2CC(=O)N(c3ccc(F)cc3)C2)C1` (centres undefined): the “activity change, negative = inhibition” value was 16.7%.
`Cc1[nH]c2ccccc2c1C(=O)C(C)Sc1nnc(C2CC2)o1` (centres undefined): the Potency is 3.7 µM (active).
`COc1cccc(N(C(=O)c2snc(C(N)=O)c2N)C(C(=O)NCC2CCCO2)c2c[nH]c3ccccc23)c1` (centres undefined): the Potency is 9.28 µM (active).
As for `COc1ccc(CNc2cc(C)cc(C)c2)cc1OC`, the “activity change, negative = inhibition” value was 72.2%.
Still for that read-out and setting: the figure for `COc1ccc(/C=N/S(=O)(=O)c2ccccc2)cc1OC` is -9.68%.
As for `CCOC(=O)CNc1nc(Cl)nc(Nc2ccc(OC)cc2OC)n1`, the “activity change, negative = inhibition” value is 122%.
In the case of `CC1Cc2ccccc2N1S(=O)(=O)c1cccc(C(=O)NCC(c2ccco2)N2CCCC2)c1` (centres undefined), the Potency was 11.7 µM (active).
For `COc1ccccc1N(C)S(=O)(=O)c1ccc(Cl)c(C(=O)N2CCC(C(N)=O)CC2)c1`, the “activity change, negative = inhibition” value is -11.5%.
For the compound `Cc1cccc(C)c1NC(=O)CNC(=O)c1c(C)nn(-c2ccccc2)c1C`, the “activity change, negative = inhibition” value is -13.5%.
The same measure, in the same setting: the same measure for `Cc1csc(NC(=O)CSc2nc(=O)n(CCCN(C)C)c3c2CCC3)n1`: 11.7%.
The same measure, in the same setting: the same measure for `O=C(NCc1ccco1)/C(=C/c1cccc([N+](=O)[O-])c1)NC(=O)c1ccco1`: 14.4%; for `c1ccc(-n2nnnc2-c2cccnc2)cc1`: 31.6%.
Take `Cn1c(SCC(=O)OC2CCCCC2)nnc1-c1ccc(S(=O)(=O)N2CCCC2)cc1`: the Potency was 2.62 µM (active).
In the case of `COc1ccc2[nH]c(C)c(CCN(Cc3cccs3)C(=S)Nc3ccccc3OC)c2c1`, the Potency is 11.7 µM (active).
Take `O=C(c1ccccc1)N1N=C(c2ccccc2O)CC1c1ccc(Br)cc1` (centres undefined): the Potency was 3.7 µM (active).
As for `CCOc1cccc(NC(=O)C2CCCN(S(=O)(=O)c3ccc(OC)cc3)C2)c1` (centres undefined), the Potency was 4.65 µM (active).
Regarding `Cc1ccc(C(=O)NCC(=O)NCc2cc(=O)n(C)c(=O)n2C)cc1`, the “activity change, negative = inhibition” value is 20.1%.
Turning to `COc1cccc(C(=O)NNC(=O)c2cccc(F)c2)c1`, the “activity change, negative = inhibition” value was 106%.
Same read-out and setting: the figure for `COc1cccc(C(=O)N2CCC(n3nccc3NC(=O)C3CCOC3)CC2)c1` (centres undefined) is 1.74%.
Same read-out and setting: the figure for `CC(C)OP(=O)(OC(C)C)C(Nc1ccccc1)c1cccc([N+](=O)[O-])c1` (centres undefined) is 0%; for `O=C(O)c1cc2c(cc1NC(=O)c1c(F)cccc1Cl)OCCCO2` it is 6.31%; for `C/C(=N\NC(=O)Cc1ccc(Br)cc1)c1cccnc1` it is 3.03%.
For `O=C(NCc1cccs1)C1CCN(S(=O)(=O)c2ccc(Cl)cc2)CC1`, the Potency is 1.85 µM (active).
For `COc1ccc(-c2noc(CCCC(=O)NC3CCCC3)n2)cc1OC`, the “activity change, negative = inhibition” value is -19%.
For `CC(=O)N1c2ccc(S(=O)(=O)N(C)CC(=O)N(C)Cc3ccccc3)cc2CC1C` (centres undefined), the “activity change, negative = inhibition” value is -3.71%.
For the compound `NS(=O)(=O)c1cccc(NC(=O)CN2CCCc3ccccc32)c1`, the “activity change, negative = inhibition” value is -0.755%.
Turning to `Cc1cccnc1NC(=O)Cn1c(=O)oc2ccccc21`, the “activity change, negative = inhibition” value was -5.88%.
As for `O=C(/C=C(O)/C=C/c1ccc(O)cc1)/C=C/c1ccc(O)cc1`, the “activity change, negative = inhibition” value is -5.54%.
On to `Cc1cc(NC(=O)COC(=O)c2ccc(F)c(S(=O)(=O)N3CCOCC3)c2)no1`, for which the “activity change, negative = inhibition” value was 14.3%.
In the case of `O=C(CCNS(=O)(=O)c1ccc(Br)cc1)NCC1CCCO1` (centres undefined), the “activity change, negative = inhibition” value is 3.4%.
On the same count and under the same terms, the figure for `CCOc1ccc(NC(=O)C2CCCN(C(=O)Nc3ccccc3)C2)cc1` (centres undefined) is -21.5%; for `Cn1c(-c2ccccc2)c[n+]2c1CCCCC2` it is 8.51%.
Turning to `CCCCC[C@H]1CN(C2CCCCC2)C(=O)[C@@H]1CC(=O)NCc1ccc(OC)cc1`, the “activity change, negative = inhibition” value was -8.42%.
As to `CN(C(=O)CSc1nnc(-c2ccc(C(C)(C)C)cc2)n1C)C1CCS(=O)(=O)C1` (centres undefined), the “activity change, negative = inhibition” value was -24.5%.
On the same count and under the same terms, the same measure for `O=C(c1cn(-c2ccccc2)nc1-c1cccnc1)N1CCCCC1`: -29.5%; for `CC(=O)N1CCN(C(=O)C2(NC(=O)Nc3ccc(C)cc3)CCCCC2)CC1`: 40.1%.
On to `COC(=O)CN1C(=O)[C@H]2[C@@H](/C=C/c3ccccc3)N3C(=O)CN(Cc4ccccc4)C(=O)[C@@]3(Cc3ccccc3)[C@H]2C1=O`, for which the “activity change, negative = inhibition” value was -26.2%.
Turning to `Cn1cccc1-c1nc2ccccc2n1C`, the “activity change, negative = inhibition” value is 15.4%.
Consider `CCn1c(=S)sc2c(=O)n(CC(=O)Nc3cccc(Br)c3)c(C)nc21`, for which the “activity change, negative = inhibition” value is -6.08%.
On the same count and under the same terms, the figure for `NS(=O)(=O)c1ccc2nc(NC(=O)CS(=O)(=O)c3ccc(F)cc3)sc2c1` is 0.278%; for `COc1cc(/C=N/NC(=O)c2ccc(N3CCCC3=O)cc2)ccc1O` it is 45.3%; for `Cc1ccc(S(=O)(=O)N2CCC(N3CCCCCC3)CC2)cc1` it is -21%.
Take `CCOCCCNC(=O)c1cc2c(=O)n3ccccc3nc2s1`: the “activity change, negative = inhibition” value is 68.5%.
`Cn1c(SCC(=O)N2CCOCC2)nnc1-c1ccc2ncccc2c1`: the “activity change, negative = inhibition” value was 17%.
On to `COc1cccc(-c2nc(CS(=O)CC(=O)NCc3ccc(F)cc3)c(C)o2)c1` (centres undefined), for which the “activity change, negative = inhibition” value was 27.8%.
With `CS/C(=C\C(=O)c1ccco1)Nc1ccccc1Cl`, the Potency is 8.28 µM (active).
For the compound `CCN(C(=O)CSc1nnnn1-c1ccccc1OC)C1CCS(=O)(=O)C1` (centres undefined), the “activity change, negative = inhibition” value is -20.5%.
Same read-out and setting: the same measure for `COc1ccc(Cc2nc3ccc(C(=O)NCC4CCOCC4)cc3o2)cc1OC`: -17.1%; for `COc1cccc(C2=CC(=O)C[C@H](c3ccc(F)cc3)C2)c1OC`: 0%.
As for `Cc1cc(NC(=O)C(C)SCC(=O)Nc2ccccc2N2CCCCC2)no1` (centres undefined), the Potency is 8.28 µM (active).
`CCCOc1cccc(C(=O)Nc2ccccc2C(=O)N2CCN(C)CC2)c1`: the “activity change, negative = inhibition” value was 30.4%.
On to `Cc1c(CN2CCC(CO)(CCOc3ccccc3)CC2)[nH]c2ccc(Cl)cc12`, for which the Potency was 3.7 µM (active).
As to `CCOC(=O)c1c(NC(=S)NC)sc2c1CCCC2`, the Potency was 9.28 µM (active).
On to `O=C(O)Cc1ccc(NC(=O)Nc2cccc3ccccc23)cc1`, for which the “activity change, negative = inhibition” value was 11%.
On to `CCCCC(=O)Nc1nnc(S(=O)(=O)N(C)Cc2ccco2)s1`, for which the “activity change, negative = inhibition” value is 21.1%.
In the case of `CCOC(=O)C1(Cc2cccc(OC)c2)CCCN(C(=O)CCSC)C1` (centres undefined), the “activity change, negative = inhibition” value is -11.8%.
Take `CCOc1ccc(C(=O)CCN2CCOCC2)cc1`: the “activity change, negative = inhibition” value was -9.9%.
Still for that read-out and setting: the same measure for `CN(CC(=O)Nc1ccc(F)cc1)CC(=O)N1CCCCC1`: 3.47%.
Same read-out and setting: the figure for `O=C(Nc1cc2c3c(c1)CC(=O)N3CCC2)c1ccccc1F` is 14.7%.
As for `Cc1cc(C(C)(C)C)cc(S(=O)(=O)Nc2ccc(C(=O)O)cc2)c1C`, the “activity change, negative = inhibition” value is -2.76%.
The same measure, in the same setting: the figure for `CC(=O)N1CCN(CC(c2ccccc2)c2ccccc2)CC1` is -29%.
For the compound `CCC(Oc1ccccc1C)C(=O)Nc1ccc(S(=O)(=O)Nc2cc(C)on2)cc1` (centres undefined), the “activity change, negative = inhibition” value was 2.5%.
On the same count and under the same terms, the figure for `CCc1ccccc1NC(=O)c1cccs1` is 39.7%.

These data come from PubChem BioAssay AID504832 (National Center for Advancing Translational Sciences (NCATS), 2011).
